Records with an inconclusive call do not appear. Active and inactive are the calls of the source. Unless noted, calls come from the whole dose curve; as a rule, active = well fitted curve in the direction sought with a large enough effect in the repeat runs; inconclusive = weak or mixed curves; inactive = no such curve, though single readings can be large; an effect the other way counts as inactive or inconclusive.
What was measured:
[1] = qHTS assay for small molecule agonists of the p53 signaling pathway (AID 651631; calls by dose curve; note: nearly all actives have a fitted effect of over 15% in size; note: potency is the fitted concentration of half-maximal effect)
Method in brief: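 Testing took place in human colorectal HCT-116 cells with stable p53RE-driven beta-lactamase. After 16 h of compound exposure at 37 °C, a FRET substrate was added and fluorescence recorded 2 h later.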

[2] = qHTS assay for small molecules that induce genotoxicity in human embryonic kidney cells expressing luciferase-tagged ATAD5 (AID 651632); note: nearly all actives have a fitted effect of over 15% in size
Method in brief: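 Genotoxicity read-out via ATAD5-luciferase: HEK293T cells, 16 hr compound incubation at 37C, Amplite detection.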

[3] = qHTS assay for small molecule agonists of the p53 signaling pathway - cell viability (AID 651633; calls by dose curve; note: nearly all actives have a fitted effect of over 30% in size; note: potency is the fitted concentration of half-maximal effect)
Method in brief: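 p53RE-bla cells were treated with compound for 16 hours at 37 C. Cytotoxicity was then measured as CellTiter-Glo luminescence after 30 min at room temperature.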

[4] = qHTS assay for small molecules that induce genotoxicity in human embryonic kidney cells expressing luciferase-tagged ATAD5 - cell viability (AID 651634; calls by dose curve; note: nearly all actives have a fitted effect of over 25% in size; note: potency is the fitted concentration of half-maximal effect)
Method in brief: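 Live-cell protease activity (CellTiter-Fluor, fluorescence) indicates viability. HEK293T cells with luciferase-tagged ATAD5; 15.5 hr compound treatment at 37C.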

[5] = qHTS assay for small molecule disruptors of the mitochondrial membrane potential - cell viability (AID 720634; calls by dose curve;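 note: human HepG2 liver cancer cells; nearly all actives have a fitted effect of over 20% in size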)
Method in brief: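 Human hepatoma HepG2 cells were treated for 1 hr with test chemicals, then given m-MPI dye and CellTiter-Glo. Cell viability reflects luminescence proportional to cellular ATP.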

[6] = qHTS assay to test for compound auto fluorescence at 590 nm (red) in HepG2 cells (AID 720674)
Method in brief: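 HepG2 cells, 2,000 per well in MEM with 10% FBS, attached overnight at 37 C, then got 23 nL compound or DMSO. After 1 hr at 37 C, 5% CO2, red fluorescence was read at 540/590 nm against Rose Bengal sodium as reference.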

[7] = qHTS assay to test for compound auto fluorescence at 535 nm (green) in HepG2 cells (AID 720675)
[8] = qHTS assay to test for compound auto fluorescence at 460 nm (blue) in HEK293 cells (AID 720678)
Method in brief: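 HEK293 cells (2,000 per well, medium with 10% dialyzed FBS) attached for 4-5 hr at 37C, then received compound and stood overnight at 37C, 5% CO2. Blue fluorescence was read at Ex/Em 405/460 nm and expressed relative to triamterene.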

[9] = qHTS assay to test for compound auto fluorescence at 590 nm (red) in HEK293 cells (AID 720679)
Method in brief: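 HEK293 cells (2,000/well, medium with 10% dialyzed FBS) attached for 4-5 hr at 37C, received 23 nL compound and were incubated overnight at 37C, 5% CO2. Red fluorescence was then read at 540/590nm Ex/Em, referenced to Rose Bengal sodium.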

[10] = qHTS assay to test for compound auto fluorescence at 535 nm (green) in HEK293 cells (AID 720680)
[11] = qHTS assay to test for compound auto fluorescence at 460 nm (blue) in HEK293 cell free culture (AID 720681)
Method in brief: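 Compounds were added to cell-free DMEM with 10% FBS and fluorescence read directly. The blue channel used 405 nm excitation and 460 nm emission, with triamterene as the reference fluorophore.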

[12] = qHTS assay to test for compound auto fluorescence at 535 nm (green) in HEK293 cell free culture (AID 720682)
Method in brief: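 DMEM + 10% FBS, cell-free; cpd or DMSO pinned in; Ex485/Em535 read; output as fluorescein-equivalent signal.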

[13] = qHTS assay to test for compound auto fluorescence at 590 nm (red) in HEK293 cell free culture (AID 720683)
Method in brief: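 Cell-free wells of DMEM with 10% FBS received compound, and intrinsic fluorescence was read at excitation/emission 540/590 nm. Values expressed as equivalence to Rose Bengal sodium.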

[14] = qHTS assay to test for compound auto fluorescence at 590 nm (red) in HepG2 cell free culture (AID 720684)
Method in brief: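 Compounds are added to culture medium (MEM, 10% FBS) lacking cells, then fluorescence is read at excitation 540 nm, emission 590 nm, with Rose Bengal sodium as the equivalency standard.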

[15] = qHTS assay to test for compound auto fluorescence at 460 nm (blue) in HepG2 cell free culture (AID 720685)
Method in brief: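 Compound (23 nL) or DMSO pinned into cell-free MEM with 10% FBS; blue fluorescence read at 405/460 nm excitation/emission, expressed as auto-fluorescence equivalency to triamterene.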

[16] = qHTS assay to test for compound auto fluorescence at 535 nm (green) in HepG2 cell free culture (AID 720686)
[17] = qHTS assay to test for compound auto fluorescence at 460 nm (blue) in HepG2 cells (AID 720687)
Method in brief: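 HepG2 cells in MEM with 10% FBS, attached overnight at 37 C, were exposed to compound or DMSO for 1 hr at 37 C, 5% CO2. Blue fluorescence was read at 405/460 nm, with triamterene as reference fluorophore.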

[18] = target: Glucocorticoid receptor (Homo sapiens) (UniProt P04150); test: qHTS assay to identify small molecule agonists of the glucocorticoid receptor (GR) signaling pathway (AID 720691; active = well fitted activation curve with a large enough effect in the signal ratio in the repeat runs, not every such curve was filed as active; the % refers to the signal ratio); settings: GR-bla HeLa, beta-lactamase reporter ratio, 18 h; activation: at 62.4 µM (top of the series)
Method in brief: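 Beta-lactamase reporter activity, read as fluorescence intensity, was measured in GR-bla HeLa cells exposed to compounds for 18 h at 37 C and then loaded with LiveBLAzer B/G FRET substrate for 2 h at room temperature.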

[19] = target: Glucocorticoid receptor (Homo sapiens) (UniProt P04150); test: qHTS assay to identify small molecule antagonists of the glucocorticoid receptor (GR) signaling pathway (AID 720692; active = well fitted inhibition curve with a large enough effect in the signal ratio in the repeat runs, not every such curve was filed as active; the % refers to the signal ratio)
Method in brief: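 Fluorescence from cleaved LiveBLAzer B/G FRET substrate reports GRE-driven beta-lactamase in HeLa cells; compounds are tested against 5 nM dexamethasone (final) over 18 h at 37 C, substrate incubation 2 h at room temperature.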

[20] = qHTS assay for small molecule disruptors of the mitochondrial membrane potential (AID 720635); note: potency is the fitted concentration of half-maximal effect
Method in brief: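 HepG2 cells exposed to compound 1 hr at 37C, then Mito-MPS dye 30 min. Ratio read of aggregate (540/590 nm) versus monomer (490/535 nm) fluorescence.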

Measured: Potency

Glucocorticoid receptor (Homo sapiens), sequence (P04150 whole entry, looked up): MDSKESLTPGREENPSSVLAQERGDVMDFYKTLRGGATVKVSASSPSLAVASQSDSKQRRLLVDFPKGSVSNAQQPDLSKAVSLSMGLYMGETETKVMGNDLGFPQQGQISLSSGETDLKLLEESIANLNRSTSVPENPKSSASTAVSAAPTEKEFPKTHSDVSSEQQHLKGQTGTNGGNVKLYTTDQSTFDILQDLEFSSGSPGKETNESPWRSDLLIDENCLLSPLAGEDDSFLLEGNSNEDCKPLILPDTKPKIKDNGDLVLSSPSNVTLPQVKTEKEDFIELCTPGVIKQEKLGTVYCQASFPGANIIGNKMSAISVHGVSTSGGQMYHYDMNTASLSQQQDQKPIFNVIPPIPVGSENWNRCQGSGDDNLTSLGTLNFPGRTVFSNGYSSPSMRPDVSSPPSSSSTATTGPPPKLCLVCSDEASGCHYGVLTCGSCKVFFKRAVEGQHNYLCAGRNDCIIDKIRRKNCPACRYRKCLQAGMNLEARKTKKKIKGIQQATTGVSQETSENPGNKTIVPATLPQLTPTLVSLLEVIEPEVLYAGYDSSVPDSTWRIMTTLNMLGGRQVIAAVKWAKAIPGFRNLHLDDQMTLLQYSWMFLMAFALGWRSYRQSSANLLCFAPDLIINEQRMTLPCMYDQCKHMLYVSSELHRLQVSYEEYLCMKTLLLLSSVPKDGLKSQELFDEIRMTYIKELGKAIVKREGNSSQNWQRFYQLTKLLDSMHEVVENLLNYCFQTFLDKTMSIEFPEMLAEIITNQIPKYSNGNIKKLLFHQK

O=c1[nH]c(=O)n([C@H]2C[C@H](O)[C@@H](CO)O2)cc1/C=C/Br
not listed: [20]
inactive: all other assays above

C=CCN1C(=O)C(CC(C)C)NC1=S (configuration not stated)
not listed: [20]
inactive: all other assays above

O=C(O)[C@H]1CN(C/C=C/P(=O)(O)O)CCN1
not listed: [12] | [20]
inactive: all other assays above

CC(C)Cc1ccc([C@H](C)C(=O)O)cc1
not listed: [20]
inactive: all other assays above

S=C1NC=NC2N=CNC12 (configuration not stated)
active: [1] 3.44 µM | [3] 0.545 µM | [20] 4.86 µM
not listed: [5] | [18] | [19]
inactive: all other assays above

Cc1cc(-c2ccc(N=Nc3ccc4c(S(=O)(=O)O)cc(S(=O)(=O)O)c(N)c4c3O)c(C)c2)ccc1N=Nc1ccc2c(S(=O)(=O)O)cc(S(=O)(=O)O)c(N)c2c1O
active: [4] 13.3 µM
not listed: [11] | [12] | [20]
inactive: all other assays above

NC(=O)C1c2ccccc2CCc2ccccc21
not listed: [5]
inactive: all other assays above

CO/N=C(\C(=O)N[C@@H]1C(=O)N2C(C(=O)O)=C(COC(C)=O)CS[C@H]12)c1csc(N)n1 (stereo in doubt)
not listed: [5]
inactive: all other assays above

CC(C)CCC[C@@H](C)[C@H]1CC[C@H]2[C@@H]3CC[C@@H]4C[C@H](O)CC[C@]4(C)[C@H]3CC[C@]12C
not listed: [11] | [12] | [19] | [20]
inactive: all other assays above

CC12CCC(C[N+](C)(CCC[N+](C)(C)C)C1)C2(C)C (configuration not stated)
not listed: [5] | [11] | [18] | [19]
inactive: all other assays above

CC[N+](CC)(CC)CCC(O)(c1ccccc1)C1CCCCC1 (configuration not stated)
not listed: [5] | [20]
inactive: all other assays above

C[C@@H]1O[C@@H](OC[C@H]2O[C@@H](Oc3c(-c4ccc(OCCO)c(OCCO)c4)oc4cc(OCCO)cc(O)c4c3=O)[C@H](O)[C@@H](O)[C@@H]2O)[C@H](O)[C@H](O)[C@H]1O
not listed: [5] | [8]
inactive: all other assays above

CCCC(CCC)C(=O)OC1C[C@H]2CC[C@@H](C1)[N+]2(C)C (some centres not stated)
not listed: [4] | [18] | [19]
inactive: all other assays above

O=C1[O][Bi][O]c2ccccc21
inactive: [1] | [2] | [3] | [4] | [20] | [12]

CC(=O)Nc1ccc(OC(C)=O)cc1
not listed: [5]
inactive: all other assays above

Source: PubChem BioAssay (Tox21)
